Screens: PubChem, National Center for Advancing Translational Sciences (NCATS)
Hits are enriched below; roughly 2.4% of the tested compounds scored in any of these assays.
Cruzain inh Det: qHTS Assay for Promiscuous and Specific Inhibitors of Cruzain (with detergent). Cruzipain (Trypanosoma cruzi), P25779. purified cruzain, Z-FR-AMC fluorescence, 0.01% Triton. Potency, µM, most hits filed as inhibitors. actives 0.43% (n = 200,000). AID 1478, 2009; further: nearly all actives have a fitted effect of over 40% in size
Target sequence (P25779 123-467 limits assumed): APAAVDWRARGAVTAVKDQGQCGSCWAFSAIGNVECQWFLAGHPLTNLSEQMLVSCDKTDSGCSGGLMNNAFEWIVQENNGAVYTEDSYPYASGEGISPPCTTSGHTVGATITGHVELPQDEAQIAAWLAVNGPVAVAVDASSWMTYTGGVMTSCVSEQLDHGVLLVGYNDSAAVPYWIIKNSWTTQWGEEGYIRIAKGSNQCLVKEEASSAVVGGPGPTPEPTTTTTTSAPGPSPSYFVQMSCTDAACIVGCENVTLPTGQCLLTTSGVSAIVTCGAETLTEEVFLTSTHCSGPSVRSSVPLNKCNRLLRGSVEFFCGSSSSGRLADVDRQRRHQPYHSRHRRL
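Cysteine protease activity tested under reducing, mildly acidic conditions (100 mM sodium acetate pH 5.5, 5 mM DTT) plus 0.01% Triton X-100. Cruzain 1.5 nM; substrate Z-FR-AMC 2 uM; 15 min compound preincubation at room temperature.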
Cruzain noTriton: qHTS Assay for Promiscuous and Specific Inhibitors of Cruzain (without detergent). Cruzipain (Trypanosoma cruzi), P25779. purified cruzain, Z-FR-AMC fluorescence, no detergent. Potency, µM, actives largely listed as inhibitors. actives 2.3% (n = 200,000); further: nearly all actives have a fitted effect of over 40% in size
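Purified cruzain at 1.5 nM, pre-incubated 15 min with compound at room temperature in 100 mM sodium acetate pH 5.5, 5 mM DTT, 0.00005% Triton X-100. Reaction started with 2 uM Z-FR-AMC; AMC fluorescence increase over 60 s gives rate.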
Hits are given with their value; i = inactive; ? = inconclusive. The call rests on the fitted dose curve; in most records, active means well fitted curve in the direction sought with a large enough effect; inconclusive means small, poorly fitted or top-dose-only effect, or another doubt; inactive means no such curve, though single readings can be large; an effect the other way counts as inactive or inconclusive.

SMILES	Cruzain inh Det	Cruzain noTriton
COc1ccc(C(=O)Oc2cc(/C=N/NC(N)=S)ccc2OC)cc1	i	?
Cc1cccc(NC(=O)C(=O)NCC(c2cccnc2)N2CCN(Cc3ccccc3)CC2)c1 (stereo not drawn)	i	i
O=C(c1ccc(N2C(=O)C3CC=C(Cl)CC3C2=O)cc1)N1CCCCC1 (stereo not drawn)	i	i
Cc1ccc(/C=C/C(=O)NC2CCCCCCC2)o1	22µM	20µM
O=C(CSc1nc2ccccc2n1Cc1ccccc1Cl)NCc1ccccc1	i	i
COc1ccc(N(C)S(=O)(=O)c2cccc(C(=O)OC(C(=O)Nc3cc(C)cc(C)c3)c3ccccc3)c2)cc1 (stereo not drawn)	i	10µM
O=C(NC(=S)Nc1ccccc1N1CCCCC1)c1ccc(-c2cccc([N+](=O)[O-])c2)o1	i	5µM
Cc1ccccc1NCC(=O)N/N=C/c1c(C)c(C(=O)c2ccc(Cl)cc2)n2ccccc12	i	7.94µM
COc1cccc(-c2nc(SCC(=O)NCC3CCCO3)c(-c3ccc(Cl)cc3)[nH]2)c1 (stereo not drawn)	i	i
CCCc1nn2c(=O)cc(COC(=O)c3ccccc3NC(=O)c3ccc(OCC)cc3)nc2s1	i	i
O=C1CN(C(=O)c2cccc(Br)c2)C(c2ccccc2)c2cc(Cl)ccc2N1 (stereo not drawn)	i	i
Cc1ccc(S(=O)(=O)c2nnn3c2nc(Nc2ccc(C(C)C)cc2)c2sccc23)cc1C	i	i
O=C(NC(=S)Nc1ccc(N2CCOCC2)c(Cl)c1)c1cncc(Br)c1	i	i
CCOc1ccc(-c2cn(-c3ccc(OC)cc3)c(SCC(=O)Nc3ccccc3Cl)n2)cc1	i	?
Nc1ccc(-c2nc3c(Cl)c(N)ccc3[nH]2)cc1	?	31.6µM
CCOC(=O)CNC(=O)O[C@H]1C(=O)c2cc(OC)ccc2O[C@@H]1c1ccc(OC)c(Br)c1	i	13µM
CCC/C=C(\CCC)C(NS(=O)(=O)c1ccccc1)c1ccc(C(F)(F)F)cc1 (stereo not drawn)	i	i
O=C(Cn1ncc2c3ccccc3n(Cc3ccc(F)cc3)c2c1=O)NCCCN1CCCCC1	i	i
CCn1cc(C(=O)NCc2ccc(F)cc2)c(=O)c2cc(S(=O)(=O)N(C)C)ccc21	i	i
C=CCC(C)(O)C#Cc1ccccc1 (stereo not drawn)	i	i
Cc1ccc(-n2cc(-c3ccccc3)nc2S(=O)(=O)CC(=O)Nc2ccc(F)cc2)cc1	i	i
Cc1nn(-c2ccc(N3CCCCC3)nn2)c(C)c1CCC(=O)NCc1ccc(OC(C)C)cc1	i	i
CCc1ccc(S(=O)(=O)c2cn(Cc3ccc(OC)cc3)c3cc(OC)c(OC)cc3c2=O)cc1	i	i
COc1ccc(C2CC(c3ccccc3)=NN2C(=O)COC(=O)c2ccc(Cl)nc2)cc1 (stereo not drawn)	i	i
CCc1ccc(NC(=O)Cn2cnc3sc(C)c(S(=O)(=O)N4CCC(C)CC4)c3c2=O)cc1	i	i
SMILES	Cruzain inh Det	Cruzain noTriton
CCOC(=O)CC(=O)CSc1nc2sc(C)cc2c(=O)n1Cc1ccco1	i	i
CCc1cnc2c(c1SCC(=O)NCc1ccc(F)cc1)c(=O)n(C)c(=O)n2C	i	i
CN(C)c1ccc(NC(=O)CCSc2nc(-c3ccco3)cc(C(F)(F)F)n2)cc1	i	i
CCNc1ncc2nc(-c3cccs3)c(=O)n(C)c2n1	i	i
O=C(N/N=C/C=C\c1ccccc1[N+](=O)[O-])c1cccs1	i	i
c1ccc(CN=C2NN=C(c3cc4ccccc4o3)CS2)cc1	i	?
Cc1ccc(-c2ccc(=O)n(CC(=O)Nc3ccc(F)c(Cl)c3)n2)cc1C	i	i
CCOc1ccc(NC(=O)NCCCN2CCN(c3ccc(F)cc3)CC2)cc1	i	i
COc1cc(NC(=O)C2CCN(C(=O)c3sc4nc[nH]c(=O)c4c3C)CC2)cc(OC)c1OC	i	i
COc1ccc(CCC(=O)NCc2ccc3c(c2)CCN3C(=O)c2ccc(C)cc2)cc1	i	i
O=C(Nc1ccccc1)Nc1nc(-c2ccc(Cl)cc2)cs1	i	16µM
CCc1ccc(S(=O)(=O)c2c(C(=O)c3ccc(C)c(C)c3)cnc3ccccc23)cc1	i	12.6µM
N#CCC(=N)N1CCN(c2ccccc2Cl)CC1	i	25µM
CCCCCC(=O)Nc1nc(C)c(-c2csc(Nc3cc(Cl)ccc3OC)n2)s1	i	3.16µM
O=C1c2cccc3c([N+](=O)[O-])ccc(c23)C(=O)N1c1ccccn1	i	i
Cc1ccc2oc(=O)c3cc(C(=O)NCCCOC(C)C)sc3c2c1	i	i
Cc1cccc(C)c1NC(=O)Cn1nnc(-c2ccc(N3CCOCC3)cc2)n1	i	20µM
CCc1nn(-c2ccccc2)c(N)c1C#N	i	i
COc1cc2nc(SCc3ccc(Cl)cc3Cl)n(Cc3cccs3)c(=N)c2cc1OC	i	7.9µM
COc1ccc([C@H]2[C@H](C(=O)C(C)(C)C)N3N=Cc4ccccc4C3C23C(=O)OC(C)(C)OC3=O)cc1 (stereo partly drawn)	i	i
Cc1cc(=O)oc2cc(O[C@@H]3O[C@H](C(=O)O)[C@@H](O)[C@H](O)[C@H]3O)ccc12	i	i
CCOC(=O)c1c(C)n(S(=O)(=O)c2ccc(C)cc2)c2ccc(NS(=O)(=O)c3ccc(C)cc3)cc12	i	4µM
CCN(CC)CCCCn1c(-c2ccccc2)nc2c(Nc3ccccc3)nc(C)nc21	i	i
O=C(Cc1ccc(NC(=O)N2CCCCc3ccccc32)cc1)NCc1ccccc1	i	i
Cc1ccc(NC(=O)Cn2cnc3sc(C(=O)O)c(C)c3c2=O)cc1Cl	0.0063µM	i
SMILES	Cruzain inh Det	Cruzain noTriton
Cc1noc(C)c1C(=O)N1CCC2(CC1)CN(C(=O)Nc1cccc(F)c1)C2	i	i
CC(C)c1ccc(NC(=O)c2cnc3sc(N4CCCC4)nn3c2=O)cc1	i	i
CCc1ccccc1NC(=O)Cn1nnc(C(=O)NCc2cccs2)c1N	i	20µM
CCCn1c(C)cc(-c2csc(N)n2)c1C	i	?
O=C(NCc1ccco1)c1ccc2c(c1)N(Cc1ccc(F)cc1)C(=O)c1ccccc1S2=O (stereo not drawn)	i	i
CCOc1ccc2c(c1)nc(SCC(=O)c1ccc(Br)s1)n2C	i	25.1µM
COc1ccc(CNC(=O)c2cc3ccccn3n2)c(OC)c1	i	i
COc1ccccc1C(=O)Nc1ccc(Oc2ncnc3sc(-c4ccccc4)cc23)cc1	i	6.3µM
O=C(Cn1c(=O)n(Cc2ccc(C(=O)NCc3ccccc3Cl)cc2)c(=O)c2ccccc21)Nc1ccc(F)c(Cl)c1	i	7.9µM
O=C(/C=C/c1cccc([N+](=O)[O-])c1)c1cccs1	i	i
CCCCCCCC1=Cc2ccc(F)cc2C(C(C(C)=O)C(=O)OC)N1C(=O)OC (stereo not drawn)	i	i
O=C(On1c(-c2ccccc2)nc2ccccc2c1=O)c1ccco1	28µM	?
COc1ccc2nc(SCC(N)=O)[nH]c2c1	i	i
